Reference: the supplement of paper PMC12632987

Target: T1, USP38, Q8NB14
T1 chain: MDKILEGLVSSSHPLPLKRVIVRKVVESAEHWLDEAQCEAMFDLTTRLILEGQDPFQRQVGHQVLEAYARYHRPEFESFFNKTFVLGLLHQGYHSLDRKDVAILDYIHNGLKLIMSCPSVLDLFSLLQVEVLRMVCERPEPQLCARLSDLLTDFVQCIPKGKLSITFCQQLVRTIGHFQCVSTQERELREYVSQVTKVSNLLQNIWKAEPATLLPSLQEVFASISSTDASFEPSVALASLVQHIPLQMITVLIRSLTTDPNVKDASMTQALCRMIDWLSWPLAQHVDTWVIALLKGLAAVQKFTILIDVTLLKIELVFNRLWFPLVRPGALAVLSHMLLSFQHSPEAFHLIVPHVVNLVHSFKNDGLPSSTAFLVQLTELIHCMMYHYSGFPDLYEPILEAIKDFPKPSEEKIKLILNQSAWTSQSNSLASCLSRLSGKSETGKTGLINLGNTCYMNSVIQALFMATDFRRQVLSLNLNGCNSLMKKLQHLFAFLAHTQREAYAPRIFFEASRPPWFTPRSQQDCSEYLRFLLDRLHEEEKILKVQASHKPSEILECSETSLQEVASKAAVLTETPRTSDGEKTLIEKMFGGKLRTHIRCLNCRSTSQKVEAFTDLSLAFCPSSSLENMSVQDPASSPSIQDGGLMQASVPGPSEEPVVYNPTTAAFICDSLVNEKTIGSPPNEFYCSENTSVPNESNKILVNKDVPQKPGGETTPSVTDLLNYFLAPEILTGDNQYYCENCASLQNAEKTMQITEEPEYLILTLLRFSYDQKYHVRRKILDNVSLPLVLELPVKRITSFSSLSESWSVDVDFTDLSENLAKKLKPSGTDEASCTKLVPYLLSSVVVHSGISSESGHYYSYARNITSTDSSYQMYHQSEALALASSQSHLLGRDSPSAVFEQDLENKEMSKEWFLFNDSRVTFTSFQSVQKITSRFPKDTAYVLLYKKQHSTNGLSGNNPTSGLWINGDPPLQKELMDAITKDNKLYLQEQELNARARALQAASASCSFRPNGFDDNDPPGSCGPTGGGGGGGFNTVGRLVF
Test: median log2 fold change of GCK-ALFA target abundance (FLAG IP / Myc IP barcode read proportion) (log2 ratio); each designed protein is fused to an ALFA-tag nanobody in HEK293 cells to bring the named protein to FLAG-tagged glucokinase (GCK); Myc marks an untargeted standard; higher = target protein stabilised (more abundant)
Conditions: target protein: 3xFLAG-MCP-GCK-ALFA reporter; HEK293 landing pad (RPLP)
Method in brief: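 The readout is target abundance, the per-binder median log2 ratio of FLAG to Myc barcode read proportions. It came from HEK293 landing-pad cells carrying a recombined ALFA-nanobody-fused binder library, induced with 2 μg mL^−1 doxycycline and transfected with a plasmid for a FLAG-tagged target and a Myc-tagged standard. After 48 h, lysates were immunoprecipitated with anti-FLAG and anti-Myc, and circular RNA barcodes were reverse transcribed, amplified and sequenced. Each barcode needed a proportion of at least 10^−7 in both replicates and each binder at least 3 barcodes per replicate, a pseudocount of 10^−6 was added, and the replicates were pooled.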

B1: usp_38_diff_out_18_28_427 (protein)
chain: ALAANQATIEKARAEADKLIDESNKILTEAYLAYHEDPSSKELLEAAKKLSDALGKAAQAVNDMRAHRHDAAAVAKHAKEFEKAAKEAKKAIEEIKKLLK
For B1, the “median log2 fold change” value was -0.128.

B2: usp_38_diff_out_18_28_419 (protein)
chain: MLEERQKKIEKLQKEADELIDKYTEAAEKGFLKYHEDPSAEEVLEAIKELSDHVGAAAAAVNEMKENIENEEKFEEELKKFKEHKKKALEALEKLKKLLA
B2 was tested, and the “median log2 fold change” value was 0.0382.

B3: usp_38_diff_out_18_28_422 (protein)
chain: SLAERRALIEELKKEADELIDEYTELATEAFLAYHENPDAEELLAAADALSDAVGAAAAAVREMREHLEDEAKVEAYTKEFKAQKKEAKEKAKELKKLLA
With B3 the “median log2 fold change” value was -0.0738.

B4: usp_38_diff_out_18_28_411 (protein)
chain: KKEEIQEKIKKAEEKLDKLIDKYVEISTKAFLKYHENPESKELLEAVDKLADELGKAAQHVNLMRENKDDEEKVEKELKEFEEHSKKAEELLKKVEELIK
With B4 the “median log2 fold change” value was -0.206.

B5: usp_38_diff_out_18_28_428 (protein)
chain: SQEEIQKLIEENRKKTDELIDEANKVATEAYLAYHDNPEATELLEAVDKLWDALGKAAQAVNEMRENRDDPEKVKKEAAKFEEAAKKAEEYIKKIKELIA
With B5 the “median log2 fold change” value was 0.0104.

B6: usp_38_diff_out_18_28_407 (protein)
chain: MEEEIKEKIEEAKKRLDELIDRYVEIATKAFLKYHENPESKELLEKVRKLADELGKAAQAVNLMRENKDNEEKVEEELEKFEKHYEEAEKLLEEIEKLIK
With B6 the “median log2 fold change” value was -0.152.

B7: usp_38_diff_out_18_28_417 (protein)
chain: MLEERRERLKEMEKEADELIDKYNEAATKGFLYYHEHPEAEEVLEAVDKLSDAVGAAAAAVNEMRENIEDEEAFKKEEEKFKEYKKEAEKYLEELEKLIA
B7 was tested, and the “median log2 fold change” value was -0.307.

B8: usp_38_diff_out_18_28_420 (protein)
chain: MKEERLKKLEELEKRADALIDEYNELATKGFLKYHDDPSATEVLEAVNKLSDAVGAAAAAVNAMKENIDNEEAFEAEYKKFEEEEAKAKEYAEELKKLIA
For B8, the “median log2 fold change” value was 0.326.

B9: usp_38_diff_out_18_28_400 (protein)
chain: MQEEIQKIIEENEKKTNELIDKYTELGEKAFLAYHEDPSNEELLEKLDELADALGKAAKKVNEMRENKNDPEKVKEYSKEFEEYYKKAEALMKEIEKLLA
In the case of B9, the “median log2 fold change” value is reported as -1.05.

B10: usp_38_diff_out_18_28_414 (protein)
chain: MLEENKKKIEEMKKEADELIDKANEVMTQGYLAYADDPSNEELLKAIRELGDAVGAAAAAVREARENIENPEKVEKEKKKFEEAKKAAEEKIEEVKKLIA
B10 was tested, and the “median log2 fold change” value was 0.143.

B11: usp_38_diff_out_18_28_402 (protein)
chain: MEEEIEKKIEEAEKRTDELIDEYVELGEKAFLKYHEDPSSEELLEKLDKLADELGKAAQAVNLMRENRDDPEKVEKEYAEFEKYYEKAKKLLEEIKKLLE
For B11, the “median log2 fold change” value was 0.282.

B12: usp_38_diff_out_18_28_406 (protein)
chain: SSEEIEKKIEEAKEETDKLIDRYVEISTAAFLKYHEDPSSEELLKKVNELADALGKAAKAVNEMRENKDNEEKVEKYLEEYKKYSEEAEKLLEEIEKLIK
With B12 the “median log2 fold change” value was 0.0217.

B13: usp_38_diff_out_18_28_415 (protein)
chain: MLEENRKKIEEAKKEADELIDKANKVATEGFLKYSEDPSNEELLKAVNELLDYVGKAAAAVVEMRENINDPEAVEEQLKKFKEAKEKAEKAIEEVKKLIA
For B13, the “median log2 fold change” value was 0.333.

B14: usp_38_diff_out_18_28_403 (protein)
chain: MQEEVEKKIKEAEKKTDELIDKYTEAATAGFLKYAEDPSATELVEAVRAAADALGAAAQAVNEMKRNKDDPEKVEELLKKFEEAYKKAEEALKEIERLIA
With B14 the “median log2 fold change” value was -0.0578.

B15: usp_38_diff_out_18_28_401 (protein)
chain: MEEEIEKKIKEAKEKTDEMIDEYVELGEQAFLKYHEDPSSEHLLELLNEAADALGKAAKAVNLMRENKDDPEKVEKELEKFKKYSEKAEKLFEEIKKELE
In the case of B15, the “median log2 fold change” value is reported as -0.818.

B16: usp_38_diff_out_18_28_413 (protein)
chain: MREENRKRIEEMEKKADELIDEANEVATEGYLKYADDPSNEELLKAIRELMDAVGEAAAAVREARENIDDPEKVEEEEKRFEEAYEKAKKKIKEVKELIK
In the case of B16, the “median log2 fold change” value is reported as -0.0716.

B17: usp_38_diff_out_18_28_396 (protein)
chain: AEAERAALEKRLAELQKRLDALITEATAAATAALEAHPDDAAVWALVAQLFDALGAAAAALQRARELLRAGGPLEEVQAALDEAEAHLAQAEALLAELKA
With B17 the “median log2 fold change” value was -0.054.

B18: usp_38_diff_out_18_28_421 (protein)
chain: MREERRKRIEELEKEADELIDEYEKLAREAFLYYHENPEAEEVLEAARRLGDAVGKAAAAVNEMKENIDDEEKFEEYEEEFKRYKAEAKEYAEELKKLLA
For B18, the “median log2 fold change” value was -0.848.

B19: usp_38_diff_out_18_28_430 (protein)
chain: AEEEIKAKIEAAEKEMDKLIDEYVKVAEEAFLKLDESDKGEELEEAINKMADALGKAAAAVNEMRRNRDDPAAVEAELEKFKKAKKEAEEYIKKIKELLK
In the case of B19, the “median log2 fold change” value is reported as -0.244.

B20: usp_38_diff_out_18_28_404 (protein)
chain: MMEEIQKKIEEAEKEADKLIDEYTKAATEAFLKYAEDPSATELVEAVNKAADALGEAAKAVNEMRRHKDDPEKVEKELKKFEEAKKKAEEALKEIKKLIA
In the case of B20, the “median log2 fold change” value is reported as -0.178.

B21: usp_38_diff_out_18_28_412 (protein)
chain: SAAAVQATIDQMKADLDALIDEANEVSEKAFLKYGEDPSSTELLAAVNELWDHLGAAAQAVNDARRNRDNEAAVAAKAAEFKKHADKAKEKIAEIKKLIA
For B21, the “median log2 fold change” value was -0.188.

B22: usp_38_diff_out_18_28_409 (protein)
chain: AKEEIEKKIEEAEKELDELIDEYVKISTEAFLKYHEDPSSKELLEAVNELADELGKAAQAVNEMRKNRDDKEAVEKQLKVFEEHKKKAEELLKKIKELIK
For B22, the “median log2 fold change” value was -0.273.

B23: usp_38_diff_out_18_28_426 (protein)
chain: MLEENKKKIEKAKEEADKLIDEANKVATEGFLKYSENPENEELLKKINELWDAVGKAAQAVNDMRENIEDEEAVEKNLKKFEEAKKEAEKLIEELKKLIE
In the case of B23, the “median log2 fold change” value is reported as 0.0382.

B24: usp_38_diff_out_18_28_416 (protein)
chain: MMKEIEEKIEKLEKEADELIDKATEAMTKGFLKINEDPNSEELIEAINKLSDAVGKAAHAVNLARRNKNNPEAVEKYEKEFEKAKKEAEKELKKLEELIK
In the case of B24, the “median log2 fold change” value is reported as -0.28.

B25: usp_38_diff_out_18_28_405 (protein)
chain: MQEEIEKKIEEAEKRTNELIDKYTEAATRAFEAYAEDPSKTELVKAINEASDALGKAAQAVNEMKRNKDDPEKVEKELKKFEEAYKKAEEAIAKIEELIA
B25 was tested, and the “median log2 fold change” value was 0.0557.

B26: usp_38_diff_out_18_28_398 (protein)
chain: SAAERAELEAELAALQKELDALITEATAAATAALTAHPDSAEVWALVDALFDHLGAAAAALREARRLLREGGPLEEVRAALAAAQAHLAEARALLAELKA
With B26 the “median log2 fold change” value was 0.000517.

B27: usp_38_diff_out_18_28_429 (protein)
chain: SMEEIKKKIEEAEKEADALIDEANEVATQGFLAYHENPEKTELLEAVNELWDALGKAAQAVNDMRENKNNPEKVEKELKKFKEAAKAAKEKIAKIKELIA
For B27, the “median log2 fold change” value was -0.434.

B28: usp_38_diff_out_18_28_399 (protein)
chain: EEEERRRLEEELRRLEEELDELIDEAVEAATKALTAHPGDEAVEALVRELFDHLGAAAAALREARELLRAGGDPEEVRRLLEEAREHLEKAREALKELKA
B28 was tested, and the “median log2 fold change” value was -0.117.

B29: usp_38_diff_out_18_28_424 (protein)
chain: MAAEIQARIDAAKARADALIDEVEKVSTEAFLKYSEDPSMEELLEADRKLWDAAGTAAAAVRAMREHRDDPAAVDAELAVFEKAAAEAEKLIKEIKELIK
In the case of B29, the “median log2 fold change” value is reported as 0.0788.

B30: usp_38_diff_out_18_28_425 (protein)
chain: MREEVERRIAELEARADALIDRAEEVSTKAFLAYSEDPSSEELLKKNDELWDAVGAAAAAVREMRENRDDPEAVAREEERFREAAARAEALIKEIEKLIK
In the case of B30, the “median log2 fold change” value is reported as -0.0591.

B31: usp_38_diff_out_18_28_410 (protein)
chain: KKEEIEKKIEEAEEELDKLIDEYVEVATEAFLKYHEDPSSEELLEKVRELADELGKAAKAVNEMRENKDNEEKVEEELEKFKKHKEEAEKLLKEVKELIK
For B31, the “median log2 fold change” value was -0.357.

B32: usp_38_diff_out_18_28_397 (protein)
chain: EEERREELERRLEELERELDALIREATEAATAALEAHPDSAEVWALVDALFDALGAAAAHLRRARELLREGGPLEEVERELEKAEAHLAEARALLAELKA
For B32, the “median log2 fold change” value was -0.194.
